The whole screen tested about 100,000 compounds, of which about 4,200 (4.2%) were called active.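 How the source made its calls: active means single-dose well whose peak fluorescence ratio is a statistical outlier from its plate by either plate-standardised score or position-corrected B-score; inactive means the rest.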 The entries come from a sample that favours actives as a whole.

The values below come from PubChem BioAssay AID449739 (Vanderbilt High Throughput Screening Facility, 2010).

Voltage-dependent T-type calcium channel subunit alpha-1H (Homo sapiens), sequence (O95180 whole entry, looked up): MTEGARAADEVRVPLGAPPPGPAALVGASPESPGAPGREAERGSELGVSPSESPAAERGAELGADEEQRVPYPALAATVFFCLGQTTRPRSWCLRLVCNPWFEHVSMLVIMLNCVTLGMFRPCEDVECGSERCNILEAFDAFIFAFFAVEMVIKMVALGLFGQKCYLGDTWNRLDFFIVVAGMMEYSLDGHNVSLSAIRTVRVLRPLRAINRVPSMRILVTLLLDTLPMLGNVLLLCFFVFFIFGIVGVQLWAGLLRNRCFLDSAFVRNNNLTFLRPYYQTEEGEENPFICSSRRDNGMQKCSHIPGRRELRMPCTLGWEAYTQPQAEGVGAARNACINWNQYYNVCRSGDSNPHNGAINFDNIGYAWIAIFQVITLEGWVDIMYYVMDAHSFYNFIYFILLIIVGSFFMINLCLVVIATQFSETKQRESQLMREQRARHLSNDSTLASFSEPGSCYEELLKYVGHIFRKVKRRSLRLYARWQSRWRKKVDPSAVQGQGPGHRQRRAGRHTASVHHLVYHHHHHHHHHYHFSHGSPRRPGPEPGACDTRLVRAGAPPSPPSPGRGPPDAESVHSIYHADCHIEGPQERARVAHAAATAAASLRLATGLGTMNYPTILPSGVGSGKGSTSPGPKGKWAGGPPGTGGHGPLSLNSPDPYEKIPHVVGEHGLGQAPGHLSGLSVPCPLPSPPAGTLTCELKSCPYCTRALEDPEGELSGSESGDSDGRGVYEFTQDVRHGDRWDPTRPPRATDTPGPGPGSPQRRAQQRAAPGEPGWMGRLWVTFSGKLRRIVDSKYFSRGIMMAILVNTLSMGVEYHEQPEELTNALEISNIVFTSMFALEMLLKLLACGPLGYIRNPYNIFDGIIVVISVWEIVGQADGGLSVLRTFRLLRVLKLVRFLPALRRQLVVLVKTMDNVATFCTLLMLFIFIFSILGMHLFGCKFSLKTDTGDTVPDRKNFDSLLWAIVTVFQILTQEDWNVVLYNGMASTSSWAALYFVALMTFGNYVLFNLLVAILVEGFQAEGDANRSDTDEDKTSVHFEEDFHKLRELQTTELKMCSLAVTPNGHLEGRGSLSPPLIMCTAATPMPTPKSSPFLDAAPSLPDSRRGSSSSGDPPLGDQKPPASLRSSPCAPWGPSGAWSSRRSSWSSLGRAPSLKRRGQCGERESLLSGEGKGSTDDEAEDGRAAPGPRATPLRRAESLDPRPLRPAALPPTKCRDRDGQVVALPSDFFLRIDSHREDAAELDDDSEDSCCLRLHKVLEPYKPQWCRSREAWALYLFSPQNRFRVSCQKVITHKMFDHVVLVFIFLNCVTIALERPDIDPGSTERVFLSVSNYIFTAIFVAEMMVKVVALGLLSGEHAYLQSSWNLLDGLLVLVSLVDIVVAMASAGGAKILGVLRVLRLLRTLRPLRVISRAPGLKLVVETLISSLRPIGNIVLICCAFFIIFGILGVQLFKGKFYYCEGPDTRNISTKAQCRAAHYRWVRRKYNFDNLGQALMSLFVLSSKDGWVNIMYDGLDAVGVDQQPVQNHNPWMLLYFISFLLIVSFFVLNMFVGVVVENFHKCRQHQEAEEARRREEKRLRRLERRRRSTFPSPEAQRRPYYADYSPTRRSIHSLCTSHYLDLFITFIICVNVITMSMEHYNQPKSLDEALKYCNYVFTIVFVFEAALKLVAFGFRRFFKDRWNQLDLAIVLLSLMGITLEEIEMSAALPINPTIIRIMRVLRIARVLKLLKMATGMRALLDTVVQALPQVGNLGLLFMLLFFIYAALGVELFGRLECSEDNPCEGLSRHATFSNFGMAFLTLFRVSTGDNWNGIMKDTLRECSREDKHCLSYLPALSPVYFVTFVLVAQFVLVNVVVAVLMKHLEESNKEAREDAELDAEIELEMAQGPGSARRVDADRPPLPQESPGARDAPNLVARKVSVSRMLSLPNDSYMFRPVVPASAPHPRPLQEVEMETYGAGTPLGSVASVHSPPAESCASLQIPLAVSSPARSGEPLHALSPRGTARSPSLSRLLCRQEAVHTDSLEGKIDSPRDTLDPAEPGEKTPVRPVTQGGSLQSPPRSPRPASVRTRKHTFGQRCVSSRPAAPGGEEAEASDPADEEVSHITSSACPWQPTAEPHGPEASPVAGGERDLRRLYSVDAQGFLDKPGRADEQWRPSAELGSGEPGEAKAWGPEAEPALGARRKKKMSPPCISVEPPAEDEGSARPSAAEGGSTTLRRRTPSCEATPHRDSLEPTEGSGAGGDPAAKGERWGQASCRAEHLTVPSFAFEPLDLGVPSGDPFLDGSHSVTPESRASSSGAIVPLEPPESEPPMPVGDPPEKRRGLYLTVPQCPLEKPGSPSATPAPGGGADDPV

This assay concerns the target Voltage-dependent T-type calcium channel subunit alpha-1H (Homo sapiens) (UniProt O95180). Nature of the assay: Cav3.2 calcium influx blockers – cell-based, Fluo-4 calcium fluorescence, FDSS, MLSMR library, primary screen (AID 449739). Particulars: Cav3.2-expressing cells, at 10 µM, active compounds read low.
Consider `CNC(=O)CN1C(=O)c2ccccc2S1(=O)=O`, for which the B-score was 0.319 (inactive).
As to `O=C1CCC(=O)N(O)CCCCCNC(=O)CCC(=O)N(O)CCCCCNC(=O)CCC(=O)N(O)CCCCCN1`, the B-score was 0.127 (inactive).
The result for `CS(=O)(=O)N1CCN(c2ccc(C(=O)NC3C4CC5CC(C4)CC3C5)cc2[N+](=O)[O-])CC1` (stereo not drawn) reads 0.716 (inactive).
On to `Cc1cccc(NC(=O)CN2CCCN(S(=O)(=O)c3ccc(Br)s3)CC2)c1`, for which the B-score was -4.23 (active).
Take `O=S(=O)(c1cnccc1N1CCN(/N=C/c2ccc(Br)cc2)CC1)N1CCCCC1`: the B-score is -0.791 (inactive).
The result for `CCCCc1nnc(NC(=O)CSc2nc(C)cc(=O)[nH]2)s1` reads -0.0258 (inactive).
On to `CCOC(=O)c1ccccc1NC(=O)c1c(N)n(C)c(=O)[nH]c1=O`, for which the B-score was 1.01 (inactive).
In the case of `COc1ccc(NS(=O)(=O)c2ccc(NC(=S)NC(=O)CC(C)C)cc2)cc1`, the B-score is -2.74 (inactive).
In the case of `Cn1c(Cc2cccc3ccccc23)nnc1SCC(=O)N1CCN(c2cccc(Cl)c2)CC1`, the B-score was -6.61 (active).
Take `O=C(N/N=C\c1cccc(Br)c1)c1ccccc1-n1cccc1`: the B-score is -6.5 (active).
The same measure for `CCCCCCCCOC1OC(CO)C(O)C(O)C1NC(C)=O` (stereo not drawn): 0.195 (inactive); for `Cc1cccc(C(=O)Nc2ccc(C(=O)/C=C/c3cccs3)cc2)c1`: -1.78 (inactive).
As for `CC1=C(N2CCN(c3ncccn3)CC2)CCC1=O`, the B-score was 0.282 (inactive).
In the case of `COc1cc(Br)cc(/C=N/c2ncn[nH]2)c1O`, the B-score is -3.11 (active).
`O=C(NCc1ccccc1)[C@H]1C[C@@H]1[C@H](NP(=O)(c1ccccc1)c1ccccc1)c1ccccc1`: the B-score is -4.19 (active).
On to `CC(Oc1ccc2ccccc2c1)C(=O)NNC(=S)NC(=O)c1ccco1` (stereo not drawn), for which the B-score is -7.25 (active).
Take `COC(=O)c1sccc1N/N=C(\C)c1ccc(F)c(Cl)c1`: the B-score is -0.109 (inactive).
Take `CC(C)C(c1nnnn1C1CCCC1)N1CCN(c2ccccc2F)CC1` (stereo not drawn): the B-score is -2.85 (inactive).
The result for `CC(C)=CCc1c(O)c(CC=C(C)C)c2occ(-c3ccc(O)cc3)c(=O)c2c1O` reads -0.844 (inactive); that for `COc1ccc(OC)c2sc(NC(=O)C3COc4ccccc4O3)nc12` (stereo not drawn), -4.42 (active); that for `COC(=O)c1nc(NC(=O)c2ccc(Cl)cc2)n[nH]1`, 1.01 (inactive).
For the compound `O=S(=O)(NN=C1CCCCCCC1)c1ccc(Br)cc1`, the B-score is -1.71 (inactive).
Take `Cc1ccccc1OC/C(O)=C(\C#N)c1nc2ccccc2[nH]1`: the B-score is -0.71 (inactive).
The result for `CCOc1ccc2nc(NCCNS(=O)(=O)c3ccccc3)c(C#N)cc2c1` reads 0.364 (inactive); that for `C#CCN(N(C)c1ncc(C(F)(F)F)cc1Cl)S(=O)(=O)c1ccc2ccccc2c1`, -1.26 (inactive); that for `CC1CCN(c2nc3c(c(=O)[nH]c(=O)n3C)n2CCCc2ccccc2)CC1`, -5.1 (active).
Take `N#Cc1cc([N+](=O)[O-])ccc1Oc1cccc(/C=N/NC(=O)c2ccc(Cl)cc2)c1`: the B-score was -0.086 (inactive).
The same measure for `C=C1CCN([C@H](C(=O)NCc2cc(OC)c(OC)c(OC)c2)C(C)C)S(=O)(=O)c2ccccc21`: 1.03 (inactive); for `CN(C)CCNC(=O)Nc1cccc(Cl)c1Cl`: 0.258 (inactive).
The same measure for `CC(=O)C1=C(C)NC(C)=C(C(C)=O)C1c1cn(-c2ccccc2)nc1-c1cccs1`: -3.89 (active).
As to `Cc1ccccc1C(=O)N1CCC(C(=O)Nc2ccc(S(=O)(=O)N(C)C(C)C)cc2)CC1`, the B-score is 0.159 (inactive).
In the case of `Cc1cn(C)c(=O)n(C)c1=O`, the B-score was 0.776 (inactive).
Turning to `COc1cccc(N2CCN(C(=O)Nc3ccc4c(c3)NC(=O)CO4)CC2)c1`, the B-score was -0.0474 (inactive).
Turning to `CC(C)(C)OC(=O)NCCCC1=CC2=CC(=O)C(C)(OC(=O)c3ccco3)C(=O)C2=CO1` (stereo not drawn), the B-score is 0.291 (inactive).
Consider `O=C(COc1ncnc2c(Cl)cc(Cl)cc12)N1CCN(S(=O)(=O)c2ccccc2)CC1`, for which the B-score is 0.727 (inactive).
Regarding `Cn1c2ccccc2c2c(C(=O)N3CCN(c4ccc(F)cc4)CC3)cn(C3CCCC3)c(=O)c21`, the B-score was -5.04 (active).
`O=C1CCCC2=C1C(c1ccccc1)n1c(s/c(=C/c3cccc(F)c3)c1=O)=N2` (stereo not drawn): the B-score is 0.975 (inactive).
For `COc1ccc(CCNC(=O)c2ccco2)cc1`, the B-score is 0.807 (inactive).
As for `Cc1cc(NC(=O)CCC(=O)N(CC(=O)NCC2CCCO2)c2ccccc2C)no1` (stereo not drawn), the B-score is 0.22 (inactive).
The result for `O=C(CSc1nnc(-c2cccs2)n1-c1ccccc1)NCc1ccco1` reads 0.148 (inactive); that for `CC(C)(C)c1ccc(C(=O)NNC(=O)Cc2ccccc2)cc1`, 0.185 (inactive); that for `CC(C)(C)NS(=O)(=O)CC12CCC(CC1=O)C2(C)C` (stereo not drawn), 0.0444 (inactive).
As to `O=C(CN1CCN(C2CCCCC2)CC1)Nc1ccccc1N1CCCCC1`, the B-score was -0.124 (inactive).
For `Cc1cccc(OCCCC(=O)Nc2ccc(S(=O)(=O)N3CCCC3)cc2)c1`, the B-score was -4.11 (inactive).
With `CC1=CC(C)(C)Nc2ccc(OC(=O)CN3C(=O)C4CCCCC4C3=O)cc21` (stereo not drawn), the B-score was -0.00954 (inactive).
In the case of `O=C(NC1CC1)c1ccc2c(c1)NC(=O)c1ccccc1S2`, the B-score is -0.133 (inactive).
As for `CCCN(CCC)C(=O)C1c2ccccc2Oc2ccccc21`, the B-score was -4.57 (active).
The same measure for `Cn1c(=O)c2c(ncn2CC(=O)N2CCN(c3ccccc3)CC2)n(C)c1=O`: 0.538 (inactive).
Take `CC(C)c1ccc(N2CCN(C(=O)c3ccccc3NC(=O)/C=C(\C(=O)O)c3ccccc3)CC2)cc1`: the B-score was -0.303 (inactive).
The same measure for `O=C(Nc1ccn(Cc2ccc(F)cc2)n1)c1ccncc1`: 0.582 (inactive).
With `Cc1cc(C)cc(NC(=O)c2cccc(NC(=O)C3C4CC5OC(=O)C3C5C4)c2)c1` (stereo not drawn), the B-score was -0.673 (inactive).
For the compound `O=C(COC(=O)c1ccccc1NC(=O)c1ccco1)Nc1ccc2c(c1)OC(F)(F)O2`, the B-score is -1.68 (inactive).
The result for `O=C(c1ccc(F)cc1)c1c[nH]c(C(=O)NCc2cccnc2)c1` reads 1.02 (inactive); that for `Cc1cc(C)cc(N(CC(=O)N2CC=C(c3ccccc3)CC2)S(=O)(=O)c2c(C)noc2C)c1`, -4.03 (active); that for `COC(=O)c1cccc(NC(=O)CSc2nc(C)cc(=O)[nH]2)c1`, 0.842 (inactive).
Turning to `Cc1nnc(SCC(=O)N2CCN(c3ccccc3)CC2)n1-c1ccccc1`, the B-score was 0.663 (inactive).
With `C=CCn1c(Cn2nnc3ccccc32)nnc1SCC(=O)N/N=C/c1cc(Br)cc(OC)c1O`, the B-score is 0.722 (inactive).
With `COc1ccccc1C1/C(=C(/O)c2ccc(OC(C)C)cc2)C(=O)C(=O)N1c1cc(C)on1` (stereo not drawn), the B-score was -0.532 (inactive).
The same measure for `O=C(CCc1ccc(S(=O)(=O)NC2CCCCC2)cc1)NCc1ccccc1`: -2.7 (inactive).
The result for `Cc1nn(-c2ccccn2)c2c1C(c1ccncc1)C1=C(CC(C)(C)CC1=O)N2` (stereo not drawn) reads 0.727 (inactive); that for `COC(=O)c1ccc(NC(=O)CSc2nnc(Cc3cccn3C)n2-c2ccc(F)cc2)cc1`, -9.38 (active); that for `O=C(Nc1ccc2c(c1)OCCO2)c1ccc(Cl)c(S(=O)(=O)N2CCCCC2)c1`, -1.46 (inactive).
For the compound `CCCCOc1ccc(C(=O)NCc2ccco2)cc1`, the B-score is -0.276 (inactive).
With `Cc1cc(C(=O)NCCCc2ccccc2)no1`, the B-score was 0.538 (inactive).
The same measure for `COc1ccc(NC(=O)c2cccc(NC(=O)c3ccco3)c2)c(OC)c1`: -2.2 (inactive); for `COC(=O)CCCC1=CC2=CC(=O)C(C)(OC(=O)c3cccs3)C(=O)C2=CN1CC(C)C` (stereo not drawn): 0.582 (inactive); for `COCCNC(=O)Cn1cc(C(=O)c2cccs2)c2ccccc21`: 0.167 (inactive).
With `CCOC(=O)CSc1nc2c(sc(=S)n2CCc2ccccc2)c(=O)n1Cc1ccco1`, the B-score is -3.99 (inactive).
The same measure for `NC(=O)C1=C[C@H](c2csc3ccccc23)C[C@H](OCc2ccc(CO)cc2)O1`: 0.00737 (inactive); for `c1ccc(-c2nnc(SCc3nc4ccccc4[nH]3)o2)cc1`: -1.58 (inactive).
On to `CCOc1ccc2[nH]c(=O)c(CN(Cc3nnnn3Cc3ccccc3)CC3CCCO3)cc2c1` (stereo not drawn), for which the B-score was -0.479 (inactive).
As to `COc1ccc(OC)c(C(=O)c2ccc(C(=O)O)cc2)c1`, the B-score is -3.15 (inactive).
With `COC(=O)COc1cccc2c(=O)n(CC(=O)NCCc3ccc(OC)c(OC)c3)ccc12`, the B-score is 1.52 (inactive).
Regarding `Cc1ccc(Cn2c(C)nc3c(c2=O)c2nc4ccccc4nc2n3Cc2ccco2)cc1`, the B-score was -6.69 (active).
The same measure for `Cn1cc(CCC(=O)NCc2ccc3c(c2)OCO3)c2ccccc21`: -2.19 (inactive).
`Cc1cc(-c2cccs2)nc(-n2cccc2)n1`: the B-score is 0.352 (inactive).
`Oc1c(Cl)cc(Cl)c(Cl)c1Cc1c(O)c(Cl)cc(Cl)c1Cl`: the B-score was -5.05 (active).
For `Clc1ccc(-c2nnc(-c3ccccc3)nc2N2CCSCC2)cc1`, the B-score is -2.83 (inactive).
For the compound `C#CCOCCOCCOCCNc1nc(N2CCN(C(=O)[C@H](C(C)C)n3cc(CCO)nn3)CC2)nc(N2CCN(C(=O)[C@H]([C@@H](C)CC)n3cc(CCCN=C(N)N)nn3)CC2)n1`, the B-score is 0.0921 (inactive).
The result for `C=CCNc1nc(N)c(C(=C(C#N)C#N)c2ccccc2)s1` reads -0.0432 (inactive); that for `Cc1cccc(NC(=O)C2CC(=O)OC23CCCC3)c1` (stereo not drawn), 2.01 (inactive).
Regarding `Cc1nc(-c2ccc(Cl)cc2)sc1C1(C)CC(c2ccc(Br)cc2)=NO1` (stereo not drawn), the B-score was -0.405 (inactive).
In the case of `C=C1CCN([C@@H](Cc2ccccc2)C(=O)N2CCOCC2)S(=O)(=O)c2ccccc21`, the B-score is 0.119 (inactive).
For `COc1ccc(SCc2noc(C(=O)NCC3CCCO3)c2C(=O)O)cc1` (stereo not drawn), the B-score was 1.72 (inactive).
In the case of `Cc1ccc(-c2noc(CCC(N)=O)n2)cc1`, the B-score was 0.127 (inactive).
For the compound `Cc1ccccc1NC(=O)C(C)c1ccc(-c2ccccc2)c(F)c1` (stereo not drawn), the B-score was -0.689 (inactive).
In the case of `CN1CCN(C(=O)C2=C[C@H](c3ccc4c(c3)OCO4)C[C@H](OCc3ccc(CO)cc3)O2)CC1`, the B-score was 0.346 (inactive).
As for `O=C(Cc1ccc(S(=O)(=O)N2CCCC2)s1)NC1CCCCCC1`, the B-score was 0.271 (inactive).
